Holding throughout (experiment): NCI-60 one-dose screen, 48 h (100 = growth as untreated, 0 = no growth, -100 = all killed)
What all share (details): 10 µM unless noted

Assay [1] relates to DU-145 prostate.
The subject of assay [2] is K-562 leukemia.
Assay [3] relates to MALME-3M melanoma.
Assay [4] relates to MDA-MB-231 breast.
Assay [5] has as its system RXF 393 renal.
Assay [6] relates to SF-268 CNS.
Assay [7] relates to SF-295 CNS.
For assay [8], the system named is SF-539 CNS.
Assay [9] deals with UACC-257 melanoma.
Assay [10] concerns M14 melanoma.
Assay [11] relates to HCT-15 colon.
Assay [12] relates to HT29 colon.
The test system of assay [13] is SNB-75 CNS.
Assay [14] deals with SNB-19 CNS.
In assay [15] the test system is U251 CNS.
Assay [16] concerns PC-3 prostate.
Assay [17] concerns SK-MEL-5 melanoma.
For assay [18], the system named is UACC-62 melanoma.
Assay [19] deals with LOX IMVI melanoma.
For assay [20], the system named is SK-MEL-28 melanoma.

The values that follow come from PubChem BioAssay (NCI).

This is part of a sample that, as a whole, favours compounds with a hit. Of some 83,000 tested, about 20% had one in any assay.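 Negative percent growth values reflect cell death: -40 means 40% of the cells present at the start died, and -100 means all died.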 A number with no mark means an inactive call. Calls of active or inactive are those of the source. How the source made its calls: active means growth percent below 10; inactive means the rest.

In the case of `CCCSc1nc(N)nc2nc[nH]c12`, the growth in [1] was 119%; in [2] it was 90.5%; in [3], 249%; in [4] it was 104%; in assay [5] it was 107%; in [6], 108%. Moreover, the growth in assay [7] is 120%; in assay [8], 95.6%; in [9], 105%; in [10] it was 96%; in [11] it was 104%; in assay [12] it was 112%. For the same compound, the growth in [13] is 108%; in [14], 102%; in assay [15], 107%; in assay [16], 99.4%; in [17] it was 101%; in assay [18], 87.6%. In addition, the values for the growth in assay [19] and in assay [20] were 99.3% and 126%, respectively.
For `c1ccc(-c2nc(N3CCCNCC3)c3nc(-c4ccccc4)oc3n2)cc1`, the growth was -18.4% (active) in [1]; 0.76% (active) in assay [2]; 76.9% in [3]; -3.19% (active) in assay [4]; 27.1% in assay [5]; 52% in assay [6]. Besides, the growth is 96.2% in [7]; 76.3% in [8]; 100% in [9]; 95.7% in [10]; -80.4% (active) in [11]; -63.4% (active) in assay [12]. The growth in [13] is 53.1%; in assay [14], 70.4%; in assay [15] it was -90.9% (active); in assay [16], -27.3% (active); in [17] it was 55.6%; in assay [18], -77.8% (active). Moreover, the results for the growth in assay [19] and in assay [20] were -95.7% (active) and 83.7%, respectively.
For `Nc1ccc(NC(=O)c2ccccc2)c2c1C(=O)c1ccccc1C2=O`, the growth in assay [1] is 98.5%; in assay [2], 105%; in [3] it was 89.5%; in assay [4] it was 94.7%; in [5], 106%; in [6] it was 99.3%. Further, the growth in assay [7] is 105%; in assay [8] it was 103%; in assay [9], 88.8%; in [10] it was 100%; in assay [11], 99%; in [12] it was 104%. In addition, the growth is 76% in assay [13]; 102% in assay [14]; 105% in [15]; 87.2% in [16]; 94.2% in assay [17]; 101% in assay [18]. Moreover, the growth in [19] was 109%; in assay [20], 113%.
Turning to `O=C(O)c1cc([N+](=O)[O-])ccc1Br`, the growth is 106% in [1]; 100% in assay [2]; 102% in assay [3]; 101% in [4]; 110% in [5]; 102% in assay [6]. For the same compound, the growth in assay [7] was 97.2%; in assay [8], 94.8%; in assay [9], 102%; in assay [10], 98.3%; in assay [11] it was 98.4%; in [12], 103%. Moreover, the growth in [13] is 89.5%; in assay [14] it was 99.1%; in [15] it was 96.3%; in assay [16], 100%; in assay [17], 98.9%; in [18], 91.9%. The growth in [19] was 94.7%; in assay [20], 97.8%.
Consider `O=C1/C(=C\c2cccn2Cc2ccccc2)c2ccccc2N1c1c(Cl)cccc1Cl`, for which the growth is 95.2% in [1]; 87.6% in [2]; 54% in assay [3]; 28.9% in assay [4]; 68% in assay [5]; 80.6% in [6]. Besides, the growth in assay [7] was 77.5%; in [8], 95.4%; in assay [9] it was 87.2%; in assay [10], 77%; in assay [11], 4.9% (active); in assay [12], 52.4%. For the same compound, the growth is 59.1% in [13]; 79.7% in assay [14]; 74.8% in assay [15]; 51.4% in [16]; -5.28% (active) in assay [17]; 42% in assay [18]. Besides, the growth in assay [19] is 88.8%; in assay [20], 98.4%.
As for `NC1=NC(=O)NC1(c1ccccc1)c1ccccc1`, the growth in assay [1] is 99.5%; in assay [2] it was 89.5%; in assay [3], 93.3%; in [4] it was 94%; in assay [5], 102%; in [6], 103%. Also, the growth is 117% in [7]; 104% in assay [8]; 103% in assay [9]; 98.6% in assay [10]; 97.5% in [11]; 111% in assay [12]. In addition, the growth in assay [13] was 89.9%; in assay [14] it was 98.9%; in assay [15] it was 97.4%; in assay [16] it was 94.3%; in [17] it was 95.9%; in assay [18], 101%. Further, the growth in assay [19] was 91.3%; in assay [20] it was 109%.
`Cc1ccc(N)c(O)c1`: the growth is 115% in assay [1]; 94.3% in assay [2]; 72.4% in assay [3]; 81.7% in [4]; 82.1% in [5]; 103% in [6]. Moreover, the growth in assay [7] was 121%; in assay [8], 99.1%; in [9], 80.6%; in assay [10], 85.6%; in [11], 83.8%; in [12], 95.8%. Also, the growth in assay [13] is 32.7%; in assay [14] it was 102%; in assay [15], 92.7%; in assay [16], 75.8%; in assay [17], 96.1%; in assay [18] it was 101%. For the same compound, the values for the growth in assay [19] and in assay [20] were 86.6% and 103%, respectively.
For `CC(C)=CC/C=C(/C)[C@H]1CC[C@]2(C)[C@@H]1CC[C@@H]1[C@@]3(C)CCC(=O)NC(C)(C)[C@@H]3CC[C@]12C`, the growth in [1] was 12.2% [100 µM]; in assay [2] it was 6.71% [100 µM] (active); in [3], -85.2% [100 µM] (active); in [4], -35.9% [100 µM] (active); in [5] it was -72.3% [100 µM] (active); in assay [6], 10.9% [100 µM]. Also, the growth in assay [7] is -22.5% [100 µM] (active); in [8] it was -92.2% [100 µM] (active); in assay [9], 14.8% [100 µM]; in assay [10], 15.7% [100 µM]; in assay [11] it was 11.7% [100 µM]; in assay [12], -0.044% [100 µM] (active). The growth in assay [13] is 19.7% [100 µM]; in assay [14] it was 24.9% [100 µM]; in [15] it was -67% [100 µM] (active); in assay [16] it was 16.5% [100 µM]; in assay [17], -93.5% [100 µM] (active); in assay [18], -24.4% [100 µM] (active). Moreover, the figures for the growth in assay [19] and in assay [20] were -90.1% [100 µM] (active) and -77.3% [100 µM] (active), respectively.
`COc1ccc2nc3cc(Cl)ccc3c(Nc3ccc(O)c(CN4CCCC4)c3)c2c1`: the growth in [1] was -9.64% (active); in assay [2] it was -6.52% (active); in [3] it was -86.6% (active); in assay [4], 11.7%; in assay [5], -84% (active); in assay [6] it was 38.5%. Moreover, the growth is 8.91% (active) in assay [7]; -87.4% (active) in [8]; -81.1% (active) in assay [9]; -83.2% (active) in assay [10]; 0.129% (active) in assay [11]; -22.8% (active) in [12]. Further, the growth in assay [13] is 31.5%; in assay [14], 62.5%; in [15], 0.559% (active); in assay [16], 24.2%; in assay [17], 41.1%; in assay [18], 51.9%. For the same compound, the growth in [19] was -68.6% (active); in [20], 82.9%.
For `Clc1ccc(N2CCN(CCCN3CCN(c4cccc(Cl)c4)CC3)CC2)cc1`, the growth is 79.7% in assay [1]; 38.8% in assay [2]; 52.8% in assay [3]; 50.6% in assay [4]; 41% in assay [5]; 79.2% in assay [6]. Further, the growth in [7] was 51.7%; in [8] it was 56.4%; in [9], 37.4%; in assay [10], 44.1%; in [11], 40.2%; in [12] it was 34.7%. Further, the growth in assay [13] is 52.3%; in assay [14] it was 63.3%; in [15], 55.2%; in assay [16] it was 45.3%; in assay [17] it was 1.8% (active); in [18], 58.9%. Moreover, the results for the growth in assay [19] and in assay [20] were 48.4% and 84.6%, respectively.
As to `CC[C@]1(O)CC2CN(CCc3c([nH]c4ccccc34)[C@@](C(=O)OC)(c3cc4c(cc3OC)N(C=O)[C@H]3[C@@](O)(C(=O)OC)[C@H](OC(C)=O)[C@]5(CC)C=CCN6CC[C@]43[C@@H]65)C2)C1` (stereo not given in full), the growth in [1] is -46.8% (active); in [2], 14.7%; in assay [3], 54.7%; in assay [4] it was -31.3% (active); in assay [5] it was 65.2%; in assay [6] it was 3.28% (active). For the same compound, the growth in assay [7] is 6.3% (active); in assay [8] it was 5.55% (active); in assay [9] it was 53.8%; in assay [10], 4.87% (active); in assay [11] it was 16%; in [12] it was 4.12% (active). Moreover, the growth was 38.7% in assay [13]; 43.8% in [14]; 8.14% (active) in [15]; 35.1% in assay [16]; -38% (active) in [17]; 35.6% in [18]. In addition, the growth in assay [19] is 26%; in assay [20], 61%.
Take `Nc1nc(N)c2c(n1)NC(c1ccc(F)cc1)C1CCc3ccccc3C1=N2` (stereo not given): the growth was 62.1% in [1]; 21.4% in assay [2]; 17.2% in assay [3]; 80.8% in [4]; 83.1% in assay [5]; 76.1% in [6]. The growth was 34.2% in [7]; 56.8% in assay [8]; 45.6% in assay [9]; 62.8% in assay [10]; 49.6% in assay [11]; 27.9% in assay [12]. In addition, the growth was 63.1% in assay [13]; 70.7% in [14]; 41.8% in assay [15]; 45% in [16]; 1.07% (active) in [17]; 47.5% in [18]. For the same compound, the growth was 52.8% in assay [19] and 93.4% in assay [20].
Turning to `FC(F)(F)c1ccc2c(c1)Sc1ccccc1N2`, the growth in assay [1] was 97.1%; in assay [2], 93.6%; in assay [3], 100%; in assay [4] it was 99.5%; in assay [5], 96.6%; in assay [6], 92.9%. Also, the growth was 97.2% in assay [7]; 97.8% in [8]; 112% in assay [9]; 98.3% in assay [10]; 92.2% in [11]; 102% in assay [12]. Also, the growth was 89% in [13]; 95.9% in [14]; 91.5% in assay [15]; 93.9% in assay [16]; 98.1% in assay [17]; 85.3% in assay [18]. In addition, the growth in assay [19] is 104%; in [20], 110%.
On to `COC(=O)[C@@H](NC(=O)NC(=O)NC(=O)CI)C(C)C`, for which the growth in [1] was 106%; in assay [2], 15.2%; in assay [3] it was -46.4% (active); in assay [4], 72.5%; in assay [5], 83.3%; in [6] it was 95.8%. Further, the growth is 95.3% in assay [7]; 92.7% in assay [8]; 87.1% in [9]; 85.8% in [10]; 37% in assay [11]; 60.2% in assay [12]. The growth was 102% in [13]; 94.5% in assay [14]; 100% in assay [15]; 85.5% in assay [16]; 85.2% in [17]; 83.1% in [18]. For the same compound, the growth in [19] was -77.4% (active); in assay [20] it was 91.7%.
